Experimental data published in PubChem BioAssay (NCATS).
Inconclusive results are not listed. A call without a number means that no potency is given here. Values without a mark were called inactive. The source made the active and inactive calls. Calls come from the whole dose curve; as a rule, active = well fitted curve in the direction sought with a large enough effect; inconclusive = small, poorly fitted or top-dose-only effect, or another doubt; inactive = no such curve, though single readings can be large; an effect the other way counts as inactive or inconclusive.

Legend:
[1] = Viability qHTS for spleen associated tyrosine kinase inhibitor (SYKi) drug resistant MV4-11 cells (AID 1963824); note: nearly all actives have a fitted effect of over 35% in size; note: potency is the fitted concentration of half-maximal effect
In short: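 SYK-inhibitor-resistant MV4-11 AML cells were seeded at 500 per well onto compound and cultured 72 hours (37 °C, 5% CO2). CellTiter-Glo was then added, and after 10 min at room temperature, luminescence gave viability.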

[2] = Cellular viability qHTS for adrenocortical cancer (ACC) cell line SW-13 (AID 1963989); conditions: SW-13 ACC cells viability, CellTiter-Glo, 48 h; activity (max response): stronger effect = lower value;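 note: cells grown in serum-free medium with ITS supplement; nearly all actives have a fitted effect of over 65% in size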
In short: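 Viability was read as CellTiter-Glo luminescence after 48 h compound treatment (up to 46 uM final) of SW-13 cells grown serum-free; titration curves were fit with a four-parameter logistic model to give IC50 and efficacy.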

[3] = Cellular viability qHTS for adrenocortical cancer (ACC) cell line NCI-H295R (AID 1963990); note: nearly all actives have a fitted effect of over 60% in size; note: potency is the fitted concentration of half-maximal effect
In short: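 CellTiter-Glo ATP luminescence, read 48 h after compound addition, measured viability of NCI-H295R adrenocortical cells grown serum-free with ITS. Final concentrations spanned up to 46 uM. Data normalized to DMSO and doxorubicin, fitted for IC50 and maximal response.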

[4] = Quantitative highthroughput screen to assess conditional lethalithy of NOMO1 cells grown in RPMI1640 with dialyzed fetal bovine serum (RPMI+ds) (AID 1963877); note: nearly all actives have a fitted effect of over 30% in size; note: potency is the fitted concentration of half-maximal effect; for Viability: series mostly up to about 46 µM
In short: (§1)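 Each medium arm—HPLM with 10% dialyzed FBS, or RPMI1640 with 5 mM glucose and 10% untreated or dialyzed FBS—was screened against an 11-point, 3-fold compound titration for 48 h at 37 °C, with CellTiter-Glo luminescence as endpoint.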

[5] = Quantitative highthroughput screen to assess conditional lethalithy of P12 Ichikawa cells grown in Human Plasma-Like Medium with dialyzed fetal bovine serum (HPLM+ds) (AID 1963879); conditions: Potency: viability; note: nearly all actives have a fitted effect of over 35% in size; note: potency is the fitted concentration of half-maximal effect; for Viability: series mostly up to about 46 µM
In short: as §1

[6] = Quantitative highthroughput screen to assess conditional lethalithy of P12 Ichikawa cells grown in RPMI1640 with dialyzed fetal bovine serum (RPMI+ds) (AID 1963880); conditions: Potency: P12-Ichikawa viability; note: nearly all actives have a fitted effect of over 35% in size; note: potency is the fitted concentration of half-maximal effect
In short: as §1

[7] = Quantitative highthroughput screen to assess conditional lethalithy of P12 Ichikawa cells grown in RPMI1640 with untreated serum (RPMI+s) (AID 1963881); conditions: Potency: viability; note: nearly all actives have a fitted effect of over 35% in size; note: potency is the fitted concentration of half-maximal effect; for Viability: series mostly up to about 46 µM
In short: as §1

[8] = Quantitative highthroughput screen to assess conditional lethalithy of SEM cells grown in Human Plasma-Like Medium with dialyzed fetal bovine serum (HPLM+ds) (AID 1963882); note: nearly all actives have a fitted effect of over 35% in size; note: potency is the fitted concentration of half-maximal effect; for Viability: series mostly up to about 46 µM
In short: as §1

[9] = Quantitative highthroughput screen to assess conditional lethalithy of NOMO1 cells grown in RPMI1640 with untreated serum (RPMI+s) (AID 1963876); note: nearly all actives have a fitted effect of over 35% in size; note: potency is the fitted concentration of half-maximal effect
In short: as §1

[10] = Quantitative highthroughput screen to assess conditional lethalithy of SEM cells grown in RPMI1640 with unreated serum (RPMI+s) (AID 1963883); note: nearly all actives have a fitted effect of over 35% in size; note: potency is the fitted concentration of half-maximal effect
In short: as §1

[11] = Quantitative highthroughput screen to assess conditional lethalithy of SEM cells grown in RPMI1640 with dialyzed fetal bovine serum (RPMI+ds) (AID 1963884); note: nearly all actives have a fitted effect of over 35% in size; note: potency is the fitted concentration of half-maximal effect; for Viability: series mostly up to about 46 µM
In short: as §1

[12] = Quantitative highthroughput screen to assess conditional lethalithy of NOMO1 cells grown in Human Plasma-Like Medium with dialyzed fetal bovine serum (HPLM+ds) (AID 1963878); note: nearly all actives have a fitted effect of over 35% in size; note: potency is the fitted concentration of half-maximal effect
In short: as §1

**Q.** Which Potency [1] does the source give for `CCN(CC)CCc1c[nH]c2ccccc12` here?
**A.** inactive

**Q.** And the activity (max response) [2]?
**A.** -11.9%

**Q.** What about the Potency [3] of the same compound?
**A.** inactive

**Q.** Which results are given for `CC(=Cc1csc(C)n1)[C@@H]1C[C@H]2O[C@]2(C)CCC[C@H](C)[C@@H](O)[C@@H](C)C(=O)C(C)(C)[C@@H](O)CC(=O)O1`?
**A.** Potency [4]: inactive; Potency [5]: inactive; Potency [6]: inactive; Potency [7]: inactive; Potency [8]: inactive

**Q.** Which Potency [1] does the source give for `C#CCOC(C(=O)OCCN(C)C)(c1ccccc1)c1ccccc1` here?
**A.** inactive

**Q.** What about the activity (max response) [2] of the same compound?
**A.** 15.9%

**Q.** What about the Potency [3] of the same compound?
**A.** inactive

**Q.** With `CCCOC(=O)c1cncn1C(C)c1ccccc1` (configuration not stated) as the compound, how does the Potency [1] read?
**A.** inactive

**Q.** What about the Potency [3] of the same compound?
**A.** inactive

**Q.** Which Potency [1] does the source give for `CN(C)C(=S)SSC(=S)N(C)C` here?
**A.** 4.73 µM (active)

**Q.** What about the Potency [3] of the same compound?
**A.** 25.9 µM (active)

**Q.** Which Potency [9] does the source give for `C[C@]12CCC(=O)C(O)=C1CC[C@@H]1[C@H]3CCC(=O)[C@@]3(C)CC[C@@H]12` here?
**A.** inactive

**Q.** And the Potency [7]?
**A.** inactive

**Q.** What about the Potency [8] of the same compound?
**A.** inactive

**Q.** What about the Potency [10] of the same compound?
**A.** inactive

**Q.** Which Potency [4] does the source give for `CC[C@@H]1[C@@H](C)O[C@@](O)([C@@H](C)[C@H](O)[C@H](C)[C@H]2OC(=O)C=CC=C[C@@H](C)[C@@H]([C@@H](C)[C@@H](O)[C@H](C)[C@@]3(O)C[C@H](O[C@H]4C[C@H](O)[C@H](O)[C@H](C)O4)[C@H](CC)[C@@H](C)O3)OC(=O)C=CC=C[C@@H]2C)C[C@H]1O[C@H]1C[C@H](O)[C@H](O)[C@H](C)O1` here?
**A.** 2.64 µM (active)

**Q.** And the Potency [5]?
**A.** 2.96 µM (active)

**Q.** What about the Potency [7] of the same compound?
**A.** 7.43 µM (active)

**Q.** What about the Potency [11] of the same compound?
**A.** 1.87 µM (active)

**Q.** Which Potency [4] does the source give for `CC(C)(C)[C@]1(O)C[C@@H]2OC(=O)C[C@@]23C(=O)O[C@@H]2OC(=O)[C@H](O)C213` (some centres not stated) here?
**A.** inactive

**Q.** And the Potency [12]?
**A.** inactive

**Q.** What about the Potency [11] of the same compound?
**A.** inactive

**Q.** With `C=CCON=C(C[C@H]1O[C@@H]2O[C@]3(C)CC[C@@H]4[C@H](C)CC[C@@H]([C@H]1C)[C@@]24OO3)[C@H]1O[C@@H]2O[C@]3(C)CC[C@H]4[C@H](C)CC[C@@H]([C@@H]1C)[C@@]24OO3` as the compound, how does the Potency [9] read?
**A.** 833 nM (active)

**Q.** What about the Potency [4] of the same compound?
**A.** 0.743 µM (active)

**Q.** What does the source list for `NC1=NC(=O)N2CC12` (configuration not stated)?
**A.** Potency [9]: 5900 nM (active); Potency [4]: 5.26 µM (active); Potency [12]: 4.18 µM (active); Potency [5]: 7.43 µM (active); Potency [6]: 6.62 µM (active); Potency [8]: 3.32 µM (active); Potency [10]: 1.87 µM (active); activity (max response) [2]: -7.87%; Potency [3]: inactive

**Q.** With `COc1cccc2c1[C@]13CCN(CC4CC4)[C@H](C2)[C@]1(OC)CCC(=O)C3` as the compound, how does the Potency [9] read?
**A.** inactive

**Q.** What about the Potency [4] of the same compound?
**A.** inactive

**Q.** And the Potency [12]?
**A.** inactive

**Q.** And the Potency [6]?
**A.** inactive

**Q.** And the Potency [7]?
**A.** inactive

**Q.** With `CC(C)[C@]12O[C@@H]1[C@@H]1O[C@]13[C@]1(O[C@H]1C[C@@H]1C4=C(CC[C@@]13C)C(=O)OC4)[C@H]2O` as the compound, how does the Potency [9] read?
**A.** 1.2 nM (active)

**Q.** What about the Potency [4] of the same compound?
**A.** 0.0012 µM (active)

**Q.** And the Potency [6]?
**A.** 0.0012 µM (active)

**Q.** And the Potency [8]?
**A.** 0.0012 µM (active)

**Q.** And the Potency [10]?
**A.** 0.0012 µM (active)

**Q.** For `C[C@H]([C@H](O)CCC(C)(C)O)[C@H]1CC[C@@]2(O)C3=CC(=O)[C@@H]4C[C@@H](O)[C@@H](O)C[C@]4(C)[C@@H]3CC[C@]12C`, which Potency [4] is on record?
**A.** inactive

**Q.** And the Potency [5]?
**A.** inactive

**Q.** What about the Potency [8] of the same compound?
**A.** inactive

**Q.** With `COc1ccc(CC2NCCc3cc(OC)c(OC)cc32)cc1OC` (configuration not stated) as the compound, how does the Potency [9] read?
**A.** inactive

**Q.** And the Potency [4]?
**A.** inactive

**Q.** What about the Potency [5] of the same compound?
**A.** inactive

**Q.** And the Potency [7]?
**A.** inactive

**Q.** What about the Potency [10] of the same compound?
**A.** 14.8 µM (active)

**Q.** What does the source list for `c1ccc2c(c1)OCC(C1=NCCN1)O2` (configuration not stated)?
**A.** Potency [1]: inactive; Potency [3]: 13 µM (active)

**Q.** Which results are given for `Cc1nc(-c2ccc(-c3ccc(C(=O)N4CCc5cc6c(cc54)C4(CCN(C)CC4)CO6)cc3)c(C)c2)no1`?
**A.** Potency [4]: inactive; Potency [5]: inactive; Potency [7]: inactive; Potency [10]: inactive

**Q.** Which Potency [9] does the source give for `C[C@@H]1CC[C@H]2[C@@H](C)C(=O)O[C@@H]3O[C@@]4(C)CC[C@H]1[C@]32OO4` here?
**A.** inactive

**Q.** What about the Potency [12] of the same compound?
**A.** inactive

**Q.** And the Potency [5]?
**A.** inactive

**Q.** What about the Potency [6] of the same compound?
**A.** inactive

**Q.** And the Potency [7]?
**A.** inactive

**Q.** What about the Potency [10] of the same compound?
**A.** inactive

**Q.** Which Potency [1] does the source give for `C[N+]1(C)[C@@H]2CC[C@H]1CC(OC(=O)C(CO)c1ccccc1)C2` (some centres not stated) here?
**A.** inactive

**Q.** What about the Potency [3] of the same compound?
**A.** inactive

**Q.** Which results are given for `Cc1c(N)nc([C@H](CC(N)=O)NC[C@@H](N)C(N)=O)nc1C(=O)N[C@H](C(=O)N[C@@H](C)[C@H](O)[C@@H](C)C(=O)N[C@@H](C(=O)NCCc1nc(-c2nc(C(=O)NCCC[S+](C)C)cs2)cs1)[C@@H](C)O)C(O[C@H]1O[C@H](CO)[C@H](O)[C@@H](O)[C@@H]1O[C@H]1O[C@H](CO)[C@@H](O)[C@H](OC(N)=O)[C@H]1O)c1cnc[nH]1` (some centres not stated)?
**A.** Potency [4]: 2.64 µM (active); Potency [12]: 0.935 µM (active)

**Q.** Which results are given for `CC(C)CC(N(C)C)C1(c2ccc(Cl)cc2)CCC1` (configuration not stated)?
**A.** Potency [9]: inactive; activity (max response) [2]: -12.4%

**Q.** For `CN(C)CCN(C)CCc1ccc(Cl)c(Cl)c1`, which Potency [9] is on record?
**A.** inactive

**Q.** What about the Potency [4] of the same compound?
**A.** inactive

**Q.** What about the Potency [8] of the same compound?
**A.** inactive

**Q.** What about the activity (max response) [2] of the same compound?
**A.** -5.37%

**Q.** And the Potency [3]?
**A.** inactive

**Q.** For `COc1cccc(C(=O)CCN[C@@H](C)[C@H](O)c2ccccc2)c1`, which Potency [1] is on record?
**A.** inactive

**Q.** What about the Potency [3] of the same compound?
**A.** 25.9 µM (active)

**Q.** With `C#C[C@]1(O)C=C[C@@H]2[C@@H]3CCC4=CC(=O)CC[C@@H]4[C@H]3CC[C@@]21CC` as the compound, how does the Potency [9] read?
**A.** inactive

**Q.** And the Potency [7]?
**A.** inactive

**Q.** What about the Potency [8] of the same compound?
**A.** inactive

**Q.** And the Potency [11]?
**A.** inactive

**Q.** With `CC1=C2C[C@@H]3[C@@H](CC=C4C[C@@H](O)CC[C@@]43C)[C@@H]2CC[C@]12O[C@H]1C[C@H](C)CN[C@H]1[C@H]2C` as the compound, how does the Potency [4] read?
**A.** inactive

**Q.** What about the Potency [5] of the same compound?
**A.** inactive

**Q.** And the Potency [7]?
**A.** inactive
